# Data from PubChem BioAssay.
# Tests used:
# [1] = test system: Human papillomavirus type 1a protein E7 (residues 44-93); assay: small molecules binding HPV E7 44-93 – biochemical, small-molecule microarray, residues 44-93, 635 nm fluorescence, primary screen (AID 1108); conditions: fluorescence 635 nm, higher = more signal;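 note: E7 fragment applied at 1 µg/mL in TBST for 1 h at 4 C; score combines spot fluorescence with its signal to noise ratio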
# [2] = hepatitis C replication reporter changes, two-sided – Huh7 cells, luciferase reporter, HCV replication inhibitor project, primary screen (AID 1109); conditions: Huh7 HCV replicon luciferase reporter, 48 h; higher = more signal;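 note: huh7 hepatoma cells harbouring a luciferase neomycin HCV replicon reporter; luciferase luminescence as measure of HCV replicon replication; test concentration not given here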
# [3] = target: Left-right determination factor 2 (Homo sapiens) (UniProt O00292); assay: small molecules binding LEFTY2 protein – biochemical, small-molecule microarray, 635 nm fluorescence scan, primary screen (AID 1110); conditions: higher = more signal
# Left-right determination factor 2 (Homo sapiens), sequence (O00292 whole entry, looked up): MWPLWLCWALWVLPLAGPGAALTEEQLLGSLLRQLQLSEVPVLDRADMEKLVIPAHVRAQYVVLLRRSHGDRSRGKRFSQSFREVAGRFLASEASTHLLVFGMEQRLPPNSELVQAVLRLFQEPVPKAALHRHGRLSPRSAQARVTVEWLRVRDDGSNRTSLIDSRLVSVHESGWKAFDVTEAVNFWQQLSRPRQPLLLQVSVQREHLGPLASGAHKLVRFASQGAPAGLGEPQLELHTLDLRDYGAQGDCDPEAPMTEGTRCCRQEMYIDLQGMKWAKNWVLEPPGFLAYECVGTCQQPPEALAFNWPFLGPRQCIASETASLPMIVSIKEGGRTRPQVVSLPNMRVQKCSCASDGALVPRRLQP
# [4] = target: Calmodulin-1 (Homo sapiens) (UniProt P0DP23); assay: small molecules binding calmodulin-1 with EGTA – biochemical, small-molecule microarray, Cy5-labelled CALM1, profiling panel (AID 1111); conditions: Cy5-CALM1 binding fluorescence, higher = more signal;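 note: labelled calmodulin applied in Tris saline Tween buffer holding calcium plus EGTA and DTT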
# [5] = target: Calmodulin-1 (Homo sapiens) (UniProt P0DP23); assay: small molecules binding Ca-loaded calmodulin-1 – biochemical, small-molecule microarray, Cy5-labelled CALM1, plus calcium, artefact control for SMM control-protein annotation, profiling panel (AID 1112); conditions: Cy5-CALM1 binding fluorescence, higher = more signal;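 note: score merges spot fluorescence with signal to noise from triplicate slides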
# [6] = probe aWnt5a binding to arrayed compounds – biochemical, biotinylated probe, 635/667 nm fluorescence, primary screen (AID 1113); conditions: small-molecule microarray, higher = more signal;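 note: score merges 667 nm fluorescence intensity with signal-to-noise per printed feature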
# [7] = probe aShh binding to arrayed compounds – biochemical, biotinylated probe, 635/667 nm fluorescence, primary screen (AID 1114); conditions: small-molecule microarray, higher = more signal;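 note: probe is biotin-labelled aShh protein from a stem cell growth factor screen; measures binding of labelled protein to compounds printed on the slide; score merges feature fluorescence at 667 nm with signal-to-noise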
# [8] = probe aNog binding to arrayed compounds – biochemical, biotinylated probe, 635/667 nm fluorescence, primary screen (AID 1115); conditions: small-molecule microarray, higher = more signal;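 note: probe is biotinylated aNog protein used at 0.15 µg/mL for 1 h at 4 C; z-score combines 667 nm fluorescence of each spot with its signal to noise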
# [9] = target: Torsin-1A-interacting protein 1 (Homo sapiens) (UniProt Q5JTV8); assay: compound microarray binding of lysate hLAP1 – cell lysate, small-molecule microarray, COS7 lysate, 635/667 nm fluorescence, primary screen (AID 1116); conditions: 635 nm fluorescence, higher = more signal
# Torsin-1A-interacting protein 1 (Homo sapiens), sequence (Q5JTV8 whole entry, looked up): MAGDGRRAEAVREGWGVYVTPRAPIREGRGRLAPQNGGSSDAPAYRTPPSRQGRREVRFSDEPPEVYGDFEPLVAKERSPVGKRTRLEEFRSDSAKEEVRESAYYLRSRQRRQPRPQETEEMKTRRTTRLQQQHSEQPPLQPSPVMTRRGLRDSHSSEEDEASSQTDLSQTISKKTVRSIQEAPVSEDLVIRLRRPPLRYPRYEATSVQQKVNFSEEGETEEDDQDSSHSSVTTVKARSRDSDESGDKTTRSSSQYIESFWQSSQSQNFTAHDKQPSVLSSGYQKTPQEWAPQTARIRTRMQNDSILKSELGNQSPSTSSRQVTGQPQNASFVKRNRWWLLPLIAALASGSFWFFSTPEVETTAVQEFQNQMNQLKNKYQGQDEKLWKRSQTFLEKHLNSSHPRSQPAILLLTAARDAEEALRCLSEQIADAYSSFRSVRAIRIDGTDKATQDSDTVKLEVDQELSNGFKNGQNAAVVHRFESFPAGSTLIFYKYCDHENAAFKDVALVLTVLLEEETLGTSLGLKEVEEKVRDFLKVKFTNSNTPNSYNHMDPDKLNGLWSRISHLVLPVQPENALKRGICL
# [10] = target: Alpha-bungarotoxin (Bungarus multicinctus) (UniProt P60615); assay: compounds binding labelled alpha-BTX control protein – biochemical, small-molecule microarray, Alexa647 label, 635/667 nm fluorescence, artefact control for SMM control protein annotation, profiling panel (AID 1117); conditions: alpha-BTX-A647 binding fluorescence, higher = more signal
# Alpha-bungarotoxin (Bungarus multicinctus), sequence (P60615 whole entry, looked up): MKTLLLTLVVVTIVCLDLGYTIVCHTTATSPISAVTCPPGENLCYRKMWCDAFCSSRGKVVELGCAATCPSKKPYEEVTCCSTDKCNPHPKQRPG
Structure (SMILES),composite z-score [1],z-score [2],composite z-score [3],composite z-score [4],composite z-score [5],composite z-score [6],composite z-score [7],composite z-score [8],composite z-score [9],composite z-score [10]
C=CCOC(=O)[C@@H]1[C@H]2C(=O)O[C@H](c3ccccc3)[C@H](c3ccccc3)N2[C@H](c2ccc(OCCOC(=O)[C@H]3C[C@H]4C(=O)N[C@@H](CCCCN(C)C)C(=O)N4[C@H]3c3cccc(OCCO)c3)cc2)[C@@]12C(=O)Nc1ccccc12,0.313,-0.772,-1.19,0.12,0.177,-0.033,0.584,0.511,0.518,0.175
COc1ccc(C(O)C2C=CC3C(=O)N(c4ccccc4)C(=O)C3N2Nc2ccccc2F)c2ccccc12 (stereo not given),0.459,-0.673,0.903,2.6,0.994,0.416,0.425,1.26,1.28,2.12
COCCCNC(=O)[C@]1(Cc2ccccc2CN=[N+]=[N-])N=C(c2ccc(OCCCO)cc2)O[C@@H]1c1ccccc1N=[N+]=[N-],0.693,-2.06,-0.581,1.27,1.18,0.133,1.16,0.467,0.939,2.35
C=CC[C@]1(C(N)=O)N=C(c2ccc(OCCCO)cc2)O[C@H]1c1ccccc1N=[N+]=[N-],0.811,0.304,0.0562,0.85,0.0151,0.0317,0.0611,-0.153,1.29,1.71
CC(C)N1C(=O)[C@@]2(Cc3ccccc31)c1ccccc1C(=O)N(Cc1ccccc1)[C@H]2c1ccc(CO)cc1,0.256,-0.656,0.159,-0.439,-0.445,-0.124,-0.64,-0.218,0.0896,0.648
O=C(CS)NCCCCCCNC(=O)[C@H]1C[C@H]2C(=O)NCC(=O)N2[C@H]1c1cccc(OCCO)c1,0.864,0.36,0.281,0.214,0.214,0.0079,0.123,0.113,0.469,1.36
COc1ccc([Si](C)(C)[C@@H]2[C@@H](CC(=O)N3CCC[C@H]3CO)O[C@]3(C(=O)N(Cc4cccc(N5C(=O)c6cccc7cccc5c67)c4)c4ccccc43)[C@H]2C)cc1,1.29,-2.11,0.456,1.15,-0.226,-0.108,-0.0793,-0.458,2.23,0.669
CC(C)(C)OC(=O)CC[C@]1(C(=O)N2CCOCC2)COC(c2ccc(OCCCO)cc2)=N1,1.3,0.266,-0.325,0.922,1.03,-0.124,0.184,-0.283,1.13,-0.31
COc1ccc(NN2C(C(O)c3ccccc3)C=CC3C(=O)N(C4CCCCC4)C(=O)C32)cc1 (stereo not given),1.45,-0.888,0.395,1.38,-0.15,0.0974,0.13,0.908,0.644,1.13
C=CC[C@H](O)c1ccc(O)c(F)c1,-2.12,-1.74,-1.13,-0.829,-0.589,-0.229,-0.138,-0.537,-0.992,-0.328
C=CCNC(=O)[C@@H]1[C@H]2C(=O)O[C@H](c3ccccc3)[C@H](c3ccccc3)N2[C@H](c2ccc(O)cc2)[C@@]12C(=O)N(C(=O)OCCOC)c1ccc(C#CCC(C(=O)OC)C(=O)OC)cc12,1.39,-0.598,0.434,0.635,0.0394,-0.001,0.151,-0.1,1.42,1.11
COCCOC(=O)N1C(=O)[C@@]2(c3cc(C#CCC(C(=O)OC)C(=O)OC)ccc31)[C@H](C(=O)N1CCc3cc(OC)c(OC)cc3C1)[C@H]1C(=O)O[C@H](c3ccccc3)[C@H](c3ccccc3)N1[C@@H]2c1ccccc1OCCO,1.36,-1.61,1.07,0.965,-0.226,-0.0125,1.57,-0.512,1.03,0.774
COc1c(C)cc(-c2cc3c(c(CCc4ccccc4)n2)[Si](C(C)C)(C(C)C)O[C@H]3c2ccccc2)cc1C,-0.52,-3.84,-0.124,0.261,0.502,0.0136,0.0008,0.0225,-0.445,-0.176
